According to PubChem BioAssay (NCI):
This is part of a sample that, as a whole, favours compounds with a hit. Of some 79,000 tested, about 15% had one in any assay. Active and inactive are the calls of the source. Rule as the data show it: active = growth inhibition above about 70%; inactive = the rest.

Columns and labels:
[1] = NCI Yeast Anticancer Drug Screen. Data for the rad50 strain (AID 155);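 also: 0% = growth of vehicle-only cultures of the same strain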; settings: S. cerevisiae rad50 strain growth inhibition, stronger effect = higher value
In short: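 Readout: growth inhibition relative to vehicle-treated cultures. Compound exposure was carried out in a genetically defined yeast strain deficient in DNA damage repair.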

[2] = NCI Yeast Anticancer Drug Screen. Data for the mec2-1 strain (AID 157); settings: S. cerevisiae mec2-1 strain, stronger effect = higher value
In short: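 Compounds were applied to mec2-1 yeast cells. Their growth was then compared with that of vehicle-treated cultures to give growth inhibition.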

[3] = NCI Yeast Anticancer Drug Screen. Data for the sgs1 mgt1 strain (AID 161);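 also: 0% = growth of cultures given vehicle only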; settings: S. cerevisiae sgs1 mgt1 strain, stronger effect = higher value
In short: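 Yeast cells carrying a defined DNA-repair defect were exposed to test compounds. Growth inhibition was measured relative to vehicle-treated controls.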

[4] = NCI Yeast Anticancer Drug Screen. Data for the cln2 rad14 strain (AID 165);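 also: 0% = growth equal to vehicle treated cultures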; settings: S. cerevisiae cln2 rad14 strain, stronger effect = higher value
In short: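 Strain: cln2 rad14 yeast, altered in cell cycle control and DNA damage repair. Read-out: growth inhibition vs vehicle.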

[5] = NCI Yeast Anticancer Drug Screen. Data for the bub3 strain (AID 167); settings: S. cerevisiae bub3 mutant strain, stronger effect = higher value
In short: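 Readout: yeast growth inhibition, expressed relative to vehicle-only wells. The test organism is a mutant strain from a panel with lesions in DNA repair or checkpoint genes.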

[6] = NCI Yeast Anticancer Drug Screen. Data for the mlh1 rad18 strain (AID 175); settings: S. cerevisiae mlh1 rad18 strain growth inhibition, stronger effect = higher value
In short: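 A repair-deficient yeast strain is exposed to test compound, and growth is scored relative to vehicle-treated controls.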

[7] = at 5.0 µM (retest, dose inferred, filed as 0.5)
[8] = at 50.0 µM (retest, dose inferred, filed as 5.0)

Measured: growth inhibition

CCC(=C(c1ccc(OCCN(C)C)cc1)c1cccc(O)c1)c1ccccc1 (mixture of isomers)
active: [1]; [8] 97% | [1]; at 50.0 µM 86% | [2]; [8] 99% | [3]; [8] 98% | [3]; at 50.0 µM 96.5% | [4]; [8] 97% | [4]; at 50.0 µM 76.9% | [5]; [8] 99% | [5]; at 50.0 µM 76.5% | [6]; [8] 98% | [6]; at 50.0 µM 94%
inactive: [1]; [7] 34% | [2]; [7] 10% | [2]; at 50.0 µM 62% | [3]; [7] 44% | [4]; [7] 34% | [5]; [7] 23% | [6]; [7] 64%

C=C1CC23CCC4C(C)(C(=O)O)CCCC4(C)C2CCC1C3 (stereo not given)
active: [1]; [8] 98% | [1]; at 50.0 µM 90.5% | [2]; [8] 98% | [2]; at 50.0 µM 91% | [3]; [8] 97% | [3]; at 50.0 µM 90% | [4]; [8] 97% | [4]; at 50.0 µM 87.2% | [5]; [8] 97% | [5]; at 50.0 µM 89.3% | [6]; [8] 98% | [6]; at 50.0 µM 82%
inactive: [1]; [7] 27% | [2]; [7] 40% | [3]; [7] 18% | [4]; [7] 19% | [5]; [7] 13% | [6]; [7] 49%

O=C(O)c1ccccc1-c1ccccc1C(=O)Nc1ccc2c(c1)Cc1cc(F)ccc1-2
active: [1]; [8] 97% | [1]; at 50.0 µM 94.1% | [2]; [8] 97% | [2]; at 50.0 µM 97.5% | [3]; [8] 95% | [3]; at 50.0 µM 97.9% | [4]; [8] 96% | [4]; at 50.0 µM 96.8% | [5]; [8] 92% | [5]; at 50.0 µM 97.8% | [6]; [8] 97% | [6]; at 50.0 µM 97.2%
inactive: [1]; [7] 22% | [2]; [7] -3% | [3]; [7] -8% | [4]; [7] -19% | [5]; [7] -27% | [6]; [7] -2%

O=C(O)Cc1ccc2ccccc2c1-c1ccccc1
active: [1]; [8] 93% | [1]; at 50.0 µM 86.7% | [2]; [8] 93% | [2]; at 50.0 µM 91.8% | [3]; at 50.0 µM 85% | [4]; [8] 98% | [4]; at 50.0 µM 95% | [5]; [8] 92% | [5]; at 50.0 µM 94.7% | [6]; [8] 94% | [6]; at 50.0 µM 90.2%
inactive: [1]; [7] -1% | [2]; [7] -11% | [3]; [7] 2% | [3]; [8] -19% | [4]; [7] -3% | [5]; [7] -11% | [6]; [7] -20%

Cc1nc(Nc2ccc(Cl)cc2)sc1C(=O)Nc1cccc2c(=O)[nH][nH]c(=O)c12
active: [1]; at 50.0 µM 83% | [2]; at 50.0 µM 90.8% | [3]; at 50.0 µM 91% | [4]; at 50.0 µM 87.5% | [5]; at 50.0 µM 91.1% | [6]; at 50.0 µM 89.7%
inactive: [1]; [7] 13% | [1]; [8] 13% | [2]; [7] 6% | [2]; [8] 6% | [3]; [7] 9% | [3]; [8] 9% | [4]; [7] 3% | [4]; [8] 3% | [5]; [7] 11% | [5]; [8] 11% | [6]; [7] 14% | [6]; [8] 14%

CCCCCCCCCCN(CCCCCCCCCC)C(=O)COc1c2cc(C(C)(C)C)cc1Cc1cc(C(C)(C)C)cc(c1OCC(=O)N(CCCCCCCCCC)CCCCCCCCCC)Cc1cc(C(C)(C)C)cc(c1OCC(=O)N(CCCCCCCCCC)CCCCCCCCCC)Cc1cc(C(C)(C)C)cc(c1OCC(=O)N(CCCCCCCCCC)CCCCCCCCCC)C2
active: [1]; [7] 98% | [1]; [8] 92% | [1]; at 50.0 µM 85.8% | [2]; [7] 98% | [2]; [8] 95% | [2]; at 50.0 µM 89.3% | [3]; [7] 99% | [3]; [8] 95% | [3]; at 50.0 µM 89% | [4]; [7] 98% | [4]; [8] 94% | [4]; at 50.0 µM 87.3% | [5]; [7] 99% | [5]; [8] 94% | [5]; at 50.0 µM 87.8% | [6]; [7] 97% | [6]; [8] 92% | [6]; at 50.0 µM 84.8%

c1ccc(C(c2ccccc2)c2ccc3ccccc3n2)cc1
active: [1]; [8] 91% | [2]; [8] 71% | [3]; [8] 92% | [6]; [8] 80%
inactive: [1]; [7] -3% | [1]; at 50.0 µM 18.1% | [2]; [7] -2% | [2]; at 50.0 µM 40.8% | [3]; [7] -4% | [3]; at 50.0 µM 67.8% | [4]; [7] 2% | [4]; [8] 45% | [4]; at 50.0 µM -15.3% | [5]; [7] 23% | [5]; [8] 58% | [5]; at 50.0 µM 61.4% | [6]; [7] -3% | [6]; at 50.0 µM 37.5%

CCC[CH2][Sn]([CH2]CCC)([NH]c1ncnc2[nH]cnc12)[NH]c1ncnc2[nH]cnc12
active: [1]; [8] 96% | [1]; at 50.0 µM 87.8% | [2]; [8] 98% | [2]; at 50.0 µM 91.7% | [3]; [8] 94% | [3]; at 50.0 µM 85.5% | [4]; [8] 89% | [4]; at 50.0 µM 85.2% | [5]; [8] 95% | [5]; at 50.0 µM 87.6% | [6]; [8] 98% | [6]; at 50.0 µM 86.9%
inactive: [1]; [7] 14% | [2]; [7] 14% | [3]; [7] 24% | [4]; [7] 30% | [5]; [7] 14% | [6]; [7] 20%

COc1cc(Nc2ccc(O)cc2)c2ncccc2c1
inactive: [1]; [7] 34% | [2]; [7] 18% | [2]; at 50.0 µM 69.2% | [3]; [7] 16% | [4]; [7] 5% | [4]; at 50.0 µM 21.1% | [5]; [7] 7% | [5]; at 50.0 µM 45.3% | [6]; [7] 33%
active: [1]; [8] 93% | [1]; at 50.0 µM 94.9% | [2]; [8] 97% | [3]; [8] 97% | [3]; at 50.0 µM 94.7% | [4]; [8] 89% | [5]; [8] 94% | [6]; [8] 96% | [6]; at 50.0 µM 94.5%

C=CC(=O)c1ccc2c(c1)OCCOCCOCCOCCOCCO2
active: [1]; at 50.0 µM 77.8% | [5]; [8] 78% | [5]; at 50.0 µM 78% | [6]; [8] 86%
inactive: [1]; [7] -18% | [1]; [8] 64% | [2]; [7] 4% | [2]; [8] 50% | [2]; at 50.0 µM 54.5% | [3]; [7] -13% | [3]; [8] 40% | [3]; at 50.0 µM 62.8% | [4]; [7] 20% | [4]; [8] 42% | [4]; at 50.0 µM 4.4% | [5]; [7] -4% | [6]; [7] 0% | [6]; at 50.0 µM 59.4%
